Compound activity as filed in PubChem.
Shown is part of a subset that was picked to be rich in hits.
BJeLR viab HTS – lowers viability of BJeLR cells; BJeLR fibroblasts viability, CellTiterGlo ATP luminescence, 48 h; HRASV12, hTERT and SV40 LT/ST transformed; viability loss activity score, % (concentration not given with the values); hit rate 0.64% among 30,000; AID 2275; in the data active = viability loss activity score above about 50%; inconclusive = no clear call, values can overlap the other calls; inactive = below about 35%;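 also: higher score means fewer live cells and less ATP luminescence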
MITF inh – blocks MITF activity; AID 2240; inhibition, % (test concentration not listed); TRPM1 promoter luciferase, luminescence, 24 h; hit rate 0.28% among 37,000; in the data active = inhibition above about 85%; inconclusive = no clear call, values can overlap the other calls; inactive = below about 68%;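 also: human melanocyte line stably carrying TRPM1 promoter luciferase reporter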
Hedgehog inh – blocks Sonic Hedgehog signaling; Shh-LIGHT2 Gli-luciferase reporter, 30 h; inhibition, % (no concentration beside the values); hit rate 2.1% among 22,000; AID 2313;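 active = mean inhibition across valid replicates above about 65%, limit read from the data; inconclusive = mean under the limit, yet half or more replicates past it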;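 also: pathway switched on by Shh-conditioned medium diluted 1 in 25 in low serum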
The depositor's hits bear a star; ? = inconclusive; / = no result shown.

SMILES	BJeLR viab HTS	MITF inh	Hedgehog inh
CC1CCCC[C@H]2C(=O)C=C[C@H](O)[C@@H]2CC(=O)O1 (stereo partly drawn)	62*	41	36
O=S(=O)(c1ccc(Cl)cc1)N1CCc2ccccc21	5	48	81*
C[C@@H]1CN([C@H](C)CO)C(=O)c2cccc(NC(=O)C3CC3)c2O[C@H]1CN(C)S(=O)(=O)c1cccs1	-9	-11	-16
CCOc1ccc(/C=C/C(=O)Nc2nc(-c3ccc(C)cc3)c(C)s2)cc1	10	/	/
CC[C@H](CO)Nc1nc(NCc2ccccc2)c2ncn(C(C)C)c2n1	6	42	52
CCN1C(=O)S/C(=C\c2ccc3c(c2)OCO3)C1=O	-3	/	/
C[C@H](CO)N1C[C@H](C)[C@H](CN(C)Cc2ccc(C(=O)Nc3ccccc3N)cc2)Oc2ccc(N(C)C)cc2C1=O	15	30	/
COc1ccc(NC(=O)CSc2cn(Cc3ccc(Cl)cc3)c3ccccc23)cc1	-1	/	/
O=C(c1ccc(COc2cccc3ccccc23)cc1)N1CCCCC1	1	/	/
CCc1ccc(NC(=O)C2c3ccccc3C(=O)N(C)C2c2cccs2)cc1 (stereo not drawn)	2	/	/
O=C(NCCC(c1ccccc1)c1ccccc1)c1cccnc1Cl	3	/	/
N#Cc1c(C(F)(F)F)cc(-c2cccs2)nc1SCC(=O)Nc1c(F)cccc1F	/	-23	/
COc1cccc2c1C(=O)c1c(O)c3c(c(O)c1C2=O)C[C@@](O)(C(C)=O)C[C@@H]3O[C@H]1C[C@H](N)[C@H](O)[C@H](C)O1	111*	74	99*
O=C1/C(=C/c2ccc(-c3nn[nH]n3)cc2)C(c2ccccc2)Oc2ccccc21 (stereo not drawn)	4	11	74*
CCc1ccc(CNC(=O)COc2cc(=O)n(C)c3ccccc23)cc1	3	/	/
CC1=C(C(=O)c2ccccc2)C(c2ccc(C)cc2)NC(=O)N1 (stereo not drawn)	18	/	/
CCc1ccc(NC(=O)c2ccc3c(c2)OCO3)cc1	11	/	/
C[C@H]1CN([C@@H](C)CO)C(=O)c2cccc(NS(=O)(=O)c3ccccc3)c2O[C@@H]1CN(C)Cc1ccc(Cl)c(Cl)c1	-3	-10	2
C[C@@H]1CN([C@@H](C)CO)C(=O)c2cccc(NC(=O)c3cnccn3)c2O[C@@H]1CN(C)Cc1ccncc1	-2	0	4
CCOc1ccc(NC(=O)CSc2oc(-c3ccccc3)nc2S(=O)(=O)c2ccccc2)cc1	-2	/	/
C[C@@H]1CN([C@H](C)CO)C(=O)c2cc(NC(=O)c3ccncc3)ccc2O[C@H]1CN(C)Cc1ccc(-c2ccccc2)cc1	5	1	89*
CN(C)CCNC(=O)c1cc2c(s1)-c1ccc(Cl)cc1SC2	123*	/	/
CCn1c(=NC(=O)CSCC(=O)Nc2cc(C)on2)sc2ccccc21	-1	/	/
COc1ccc(CN(C)C[C@@H]2OCCCC[C@@H](C)Oc3ccc(NS(=O)(=O)c4ccc(Cl)cc4)cc3C(=O)N([C@H](C)CO)C[C@@H]2C)cc1	/	-4	-21
C[C@H](CO)N1C[C@H](C)[C@H](CN(C)S(=O)(=O)c2ccc(F)cc2)Oc2c(NC(=O)Nc3ccccc3)cccc2C1=O	-3	-14	100*
SMILES	BJeLR viab HTS	MITF inh	Hedgehog inh
O=C(NCCN1CCN(c2cccc(Cl)c2)CC1)Nc1ccc(Cl)cc1	-1	/	/
CC(C)n1c(/C=C/[C@H](O)C[C@H](O)CC(=O)O)c(-c2ccc(F)cc2)c2ccccc21	56*	-2	19
C[C@@H]1CN([C@H](C)CO)C(=O)c2cccc(NC(=O)Nc3ccc(F)cc3)c2O[C@@H]1CN(C)S(=O)(=O)c1ccc(F)cc1	-3	-4	17
N#Cc1c(-c2ccccc2)cc(-c2ccccc2)nc1SCC(O)CS(=O)Cc1ccccc1 (stereo not drawn)	-5	/	/
O=S(=O)(NC12CC3CC(CC(C3)C1)C2)c1cccc(C(F)(F)F)c1	0	/	/
COc1ccccc1C1CC(=O)Nc2cc3c(cc21)CCC3 (stereo not drawn)	51*	/	/
CC(C)(C)c1cc(-c2cccs2)c(C#N)c(SCC(=O)Oc2ccccc2)n1	1	-6	65*
CCN(CC)C(=S)Sc1ncnc2sc3c(c12)CCCC3	-3	15	90*
O=C(CSc1c2c(nc3ccc(Cl)cc13)CCCC2)NCCN1CCOCC1	-8	/	/
COc1cccc(/C(O)=C\c2nc3ccc(C(=O)Nc4cccc(C)c4)cc3[nH]c2=O)c1	12	/	/
Cc1cc(Br)ccc1OCC(=O)NCCC1=CCCCC1	-1	/	/
O=S(=O)(c1cccs1)N1CCCCCC1	1	/	/
C[C@@H]1CN([C@@H](C)CO)C(=O)c2cccc(NC(=O)Nc3cccc4ccccc34)c2O[C@H]1CN(C)S(=O)(=O)c1ccc(F)cc1	/	7	-41
COc1ccc(CNC(=O)CCn2c(=O)[nH]c3ccccc3c2=O)cc1	4	/	/
Cc1cccc(N2CCN(C(=O)CCC(=O)O)CC2)c1C	-3	/	/
N#Cc1ccccc1NC(=O)CCCC(=O)Nc1ccccc1C#N	-4	/	/
Cc1oc2c(c1C(=O)N1CCC(C)CC1)C(=O)c1ccccc1C2=O	31	85*	59
CC1(C)CC[C@]2(C(=O)O)CC[C@]3(C)C(=CCC4[C@@]5(C)CC[C@H](O[C@@H]6O[C@H](C(=O)O)[C@@H](O[C@@H]7OC[C@@H](O)[C@H](O)[C@H]7O)[C@H](O)[C@H]6O)C(C)(C)C5CC[C@]43C)C2C1 (stereo partly drawn)	1	13	105*
CN(C)/C=N/c1nnc(N2CCN(c3cccc(Cl)c3)CC2)s1	-4	/	/
C/C=C(/C)C(=O)O[C@H]1[C@H](OC(=O)/C(C)=C\C)[C@]2(CO)[C@H](O)C[C@]3(C)C(=CCC4[C@@]5(C)CC[C@H](OC6OC(C(=O)O)C(O)C(OC7OC(C)C(O)C(OC8OC(CO)C(O)C(O)C8O)C7O)C6O)C(C)(C)C5CC[C@]43C)[C@@H]2CC1(C)C (stereo partly drawn)	125*	102*	99*
CCN1C(=O)C(CC(=O)Nc2ccc(Br)cc2)N(CCNC(C)=O)C1=S (stereo not drawn)	-5	/	/
CC(C)CC1C(=O)N2CCC[C@H]2C2(O)O[C@](NC(=O)C3C=C4c5cccc6[nH]c(Br)c(c56)C[C@H]4N(C)C3)(C(C)C)C(=O)N12 (stereo partly drawn)	-5	-2	26
CCN1C(=O)c2cccc3c(S(=O)(=O)NCCc4ccc(OC)c(OC)c4)ccc1c23	4	/	/
C[C@@H]1CN([C@@H](C)CO)C(=O)c2cc(NC(=O)c3ccncc3)ccc2O[C@@H]1CN(C)Cc1ccc(Oc2ccccc2)cc1	-3	-5	84*
CC1(C)C=Cc2c(cc3occ(-c4ccc5c(c4)OCO5)c(=O)c3c2O)O1	2	-20	56
C=CC(C)(C)c1c2c(c(O)c3c(=O)c4ccc(O)c(O)c4oc13)C=CC(C)(C)O2	28	?	93*
CCOC(=O)CSC1=N/C(=C/c2ccsc2)C(=O)N1c1ccccc1	1	/	/
COc1ccc(C(=O)OCC(=O)n2c(C)c(C)c3ccccc32)cc1	6	/	/
COc1ccc(NC(=O)Nc2cccc3c2O[C@H](CN(C)S(=O)(=O)c2ccc(C)cc2)[C@H](C)CN([C@H](C)CO)C3=O)cc1	2	-29	15
Cc1ccc(S(=O)(=O)N(C)C[C@@H]2Oc3c(NC(=O)Nc4ccccc4)cccc3C(=O)N([C@@H](C)CO)C[C@@H]2C)cc1	4	10	107*
